Drawing on PubChem BioAssay (EPA / NIEHS), this text covers outcome for 15 compounds.

Records with an inconclusive call do not appear. Activity calls are given as the source filed them. How the source made its calls: active means hit-call score of the fitted dose curve at least 0.9, where 1 is the maximum; inconclusive means response in the unintended direction; inactive means score below 0.9.

Read-out in the first assay: alkyl and aryl transferase (GSTA2), GSTA2 (gene 2939)
Briefly: CLD_GSTA2_48hr: CellzDirect (CLD) Gene Expression Assay for alkyl and aryl transferase (GSTA2) at 48 hours (AID 2283708).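 Further: active means mRNA induction above DMSO vehicle baseline.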 A digest of the protocol: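 GSTA2 mRNA quantified by qNPA chemiluminescence in human primary hepatocyte lysates after 48 h of daily fresh chemical dosing. Increases fitted against 0.2% DMSO vehicle baseline; cytotoxicity from morphology annotated yes/no.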
For the compound `C[N+]1(C)CCCCC1`, the result was inactive.
As for `CCC(CC)Nc1c([N+](=O)[O-])cc(C)c(C)c1[N+](=O)[O-]`, the compound was classed as inactive.
Still for that read-out and setting: in the case of `CCc1cnc(C2=NC(C)(C(C)C)C(=O)N2)c(C(=O)O)c1` (configuration not stated) it was “inactive”; in that of `CC(C1CC1)C(O)(Cn1cncn1)c1ccc(Cl)cc1` (configuration not stated), “inactive”; in that of `CSC1=N[C@@](C)(c2ccccc2)C(=O)N1Nc1ccccc1`, “inactive”.
For `CNC(=O)Oc1cccc2c1OC(C)(C)O2`, the call was inactive.
With `CNC(=O)ON=C(C)SC`, the result was inactive.

Read-out in a further assay: glucuronosyltransferase (UGT1A1), UGT1A1 (gene 54658)
As to the kind of experiment: CLD_UGT1A1_48hr: CellzDirect (CLD) Gene Expression Assay for glucuronosyltransferase (UGT1A1) at 48 hours (AID 2283709).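 Further: actives increase expression relative to DMSO so potency refers to induction.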 Put shortly: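 Quantitative nuclease protection assay (chemiluminescent) for UGT1A1 mRNA at 48 h in human hepatocyte cultures from two donors, redosed daily with fresh solutions. Induction fitted relative to 0.2% DMSO; phase-contrast morphology annotated cytotoxicity.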
With `CC1(C(=O)Nc2ccc(O)c(Cl)c2Cl)CCCCC1`, the result was inactive.
As to `Cc1nn(-c2cc(NS(C)(=O)=O)c(Cl)cc2Cl)c(=O)n1C(F)F`, the outcome was inactive.
For `CCc1cnc(C2=NC(C)(C(C)C)C(=O)N2)c(C(=O)O)c1` (configuration not stated), the outcome was inactive.
For `COP(=O)(OC)OC(Br)C(Cl)(Cl)Br` (configuration not stated), the call was inactive.
Consider `O=C(O)c1cc(Oc2ccc(C(F)(F)F)cc2Cl)ccc1[N+](=O)[O-]`, for which the compound was classed as inactive.
Regarding `S=C1NCCN1`, the compound was called inactive.
With `CC(C1CC1)C(O)(Cn1cncn1)c1ccc(Cl)cc1` (configuration not stated), the compound was called inactive.
As to `CCCCOC(=O)c1ccccc1C(=O)O`, the compound was classed as inactive.
Still for that read-out and setting: in the case of `CCOP(=O)(NC(C)C)Oc1ccc(SC)c(C)c1` (configuration not stated) it was “inactive”; in that of `CN(C)NC(=O)CCC(=O)O`, “inactive”.
